Results reported in the supplement of paper PMC13380429.
Values without a mark were called inactive.

Tested on: Vero E6 infected with SARS-CoV-2
Assay: inhibition of SARS-CoV-2 cytopathic effect; higher = more antiviral protection, active = above 15
Details: 48 h

SMILES	inhibition of SARS-CoV-2 cytopathic effect (1 nM) [%]	inhibition of SARS-CoV-2 cytopathic effect (8.33 nM) [%]	inhibition of SARS-CoV-2 cytopathic effect (100 nM)	inhibition of SARS-CoV-2 cytopathic effect (833.33 nM)	inhibition of SARS-CoV-2 cytopathic effect (10000 nM)
Clc1ccc(COC(Cn2ccnc2)c2ccc(Cl)cc2Cl)cc1 (stereo not given) [econazole]	1.49	1.04	0.94%	3.08%	-1.91%
NC(=O)NC1NC(=O)NC1=O (stereo not given) [allantoin]	-0.84	-1.51	-2.49%	-1.11%	1.18%
CC(=O)O[C@]1(C(C)=O)CC[C@H]2[C@@H]3C[C@H](C)C4=CC(=O)CC[C@]4(C)[C@H]3CC[C@@]21C [medroxyprogesterone-acetate]	1.02	0.71	-1.14%	2.58%	6.49%
O=C1NC(=O)c2cc(Nc3ccccc3)c(Nc3ccccc3)cc21	-1.24	1.7	-0.24%	0.41%	1.85%
CC(C)(C)c1cc(C=C(C#N)C#N)cc(Br)c1O	0.94	-0.19	0.29%	-1.48%	4.93%
O=C(CCc1ccc(O)cc1)c1c(O)cc(O)cc1O [phloretin]	-0.18	-0.18	6.09%	-0.49%	-1.02%
CN(NC(=O)CC(=O)NN(C)C(=S)c1ccccc1)C(=S)c1ccccc1 [elesclomol]	1.66	2.35	18% (active)	19.7% (active)	36.4% (active)
CC(C)(CCCCCC(O)CCCCCC(C)(C)C(=O)O)C(=O)O [bempedoic-acid]	0.91	0.43	0.18%	0.98%	1.16%
C[C@H]1CNCCCN1S(=O)(=O)c1cccc2cncc(F)c12 [ripasudil]	-0.82	0.41	-1.45%	-1.5%	-5.58%
CSCC[C@H](NC(=O)[C@H](CC(C)C)NC(=O)[C@@H](Cc1c[nH]c2ccccc12)NC(=O)[C@H](Cc1ccccc1)N(C)C(=O)[C@@H](Cc1c[nH]c2ccccc12)NC(=O)[C@@H](N)CCCNC(=N)N)C(N)=O [antagonist-g]	2.09	0.43	-0.05%	1.24%	-1.09%
Cc1cc(O)c2c(c1)C(=O)c1cccc(O)c1C2=O [chrysophanic-acid]	-0.27	0.87	0.28%	-0.5%	5.09%
COc1cc(CNC(=O)CCCC/C=C/C(C)C)ccc1O [capsaicin]	0.65	0.89	1.27%	-1.15%	2.73%
CC[N+](CC)(CC)CCOc1cccc(OCC[N+](CC)(CC)CC)c1OCC[N+](CC)(CC)CC [gallamine-triethiodide]	0.22	3.57	3.37%	2.88%	-1.08%
CC1(C)CN(C(=O)c2ccc(-c3cccc4nc(NC(=O)C5CC5)nn34)cc2)C1 [solcitinib]	0.35	1.82	2.28%	4.05%	4.4%
CC(C)c1cc(C(=O)N2Cc3ccc(CN4CCN(C)CC4)cc3C2)c(O)cc1O	-1.87	-3.96	-5.27%	-1.1%	0.31%
O=c1c2ccccc2nc2n1CCc1c-2[nH]c2ccccc12 [rutaecarpine]	-1.97	0.36	-0.87%	0.6%	-0.59%
Cc1cc(C)c2c(N)c(C(=O)NCc3ccc(Cl)cc3)sc2n1	1.18	-1.88	-0.97%	-0.85%	0.14%
Clc1ccc(C(Cn2ccnc2)OCc2c(Cl)cccc2Cl)c(Cl)c1 (stereo not given) [isoconazole]	0.43	0.08	1.75%	1.3%	-2.37%
